T cruzi growth-1 – T. cruzi intracellular proliferation inhibitors, primary screen, cell-based, beta-gal Tulahuen parasites, NIH3T3 host, luminescence; T. cruzi beta-gal in NIH3T3, GalScreen luminescence, 90 h; inhibition, % at 8.34 µM; hit rate 5.9% among 77,000;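 active means mean inhibition above about 93%, with at least 55% of replicates each passing it, limit read from the data, passing the limit was not always enough; inconclusive means only one of those two conditions holds; inactive means neither condition holds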
C diff growth – C. difficile growth inhibitors, primary screen, HTS; Clostridium difficile clinical isolate growth, OD600, 24 h; stronger effect = lower value; growth activity, negative = inhibition, % at 16 µg/mL (by protocol); hit rate 0.25% among 86,000; AID 1259249, 2017;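 active means mean growth activity at or below -80% and every replicate also at or below -80%; inconclusive means mean at or below -80% but some replicate above -80%; inactive means mean growth activity above -80%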;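 further: 0% = DMSO wells and -100% = levofloxacin 16 µg/mL wells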
Pf Dd2 growth – P. falciparum Dd2 growth inhibitors, primary screen, SYBR Green fluorescence, single dose replicates; 72 h; stronger effect = lower value; activity change, % at 10 µM; hit rate 2.3% among 94,000; in the data active means activity change below about -80%; inconclusive means no clear call, values can overlap the other calls
T cruzi growth-2 – T. cruzi intracellular proliferation inhibitors, confirmation, cell-based, NIH3T3 host, beta-gal parasite, luminescence, cherry-pick; shares compounds with T cruzi growth-1; T. cruzi beta-gal in NIH3T3, GalScreen luminescence, 90 h; inhibition, % at 8.35 µM; hit rate 72% among 5,600;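 active means mean replicate inhibition above about 95% and at least 55% of replicates individually reaching it, limit read from the data; inconclusive means only one of the two criteria is met; inactive means neither criterion is met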
T cruzi growth-3 – inhibitors of intracellular T. cruzi replication, confirmation, NIH3T3 host cells, beta-gal parasites, cherry-pick, set 2 | hit rate 21% among 5,600 | shares compounds with T cruzi growth-1 | AID 651740, 2012 | inhibition, % at 2.09 µM | T. cruzi beta-gal in NIH3T3, GalScreen luminescence, 90 h;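 active means mean inhibition above about 95%, with at least 55% of replicates also reaching it, limit read from the data; inconclusive means meets just one of the two conditions; inactive means meets neither condition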;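 further: plate controls were neutral control median for no effect and positive control median for full effect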
NIH3T3 tox – cytotoxicity in mouse NIH/3T3 fibroblasts, confirmation, cytotoxicity control for T. cruzi proliferation inhibitor project, cell-based, cherry-pick, single point; shares compounds with T cruzi growth-1; NIH/3T3 viability, CellTiter-Glo ATP luminescence, 90 h; cytotoxicity (signal decrease), % at 8.35 µM; hit rate 14% among 5,600;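 active means mean signal decrease across replicates above about 35% based on untreated-well scatter, with enough replicates individually passing, limit read from the data; inconclusive means no rule stated though some were filed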;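 further: 0% = median of neutral control wells and 100% = median of positive control wells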
NIH3T3 tox 2 – NIH/3T3 fibroblast cytotoxicity, confirmation, cytotoxicity control, cell-based, cherry-pick, single point, set 2. shares compounds with T cruzi growth-1. NIH/3T3 viability, CellTiter-Glo ATP luminescence, 90 h. inhibition, % at 24.9 µM. hit rate 56% among 5,600. AID 651744, 2012;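 active means mean loss of cell viability signal at or above a set limit, and enough replicates individually reaching it; inconclusive means meets only the mean limit or only the replicate share; inactive means meets neither condition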;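 further: 0% = median of neutral control wells and 100% = median of positive control wells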
* marks the source's active call; other numbers are inactive results. Only some compounds are listed: those with a hit (about 6.7% of all), similar ones and a draw of the others.

Screening N#C[C@@H]1[C@H](c2ccc(-c3cncnc3)cc2)[C@H](CO)N1C(=O)C1CCC1 returned T cruzi growth-1 101*, C diff growth -9, Pf Dd2 growth 10, T cruzi growth-2 28, T cruzi growth-3 -66, NIH3T3 tox -13 and NIH3T3 tox 2 -18.
CCS(=O)(=O)Nc1ccc2c(c1)C(=O)N(C)[C@@H]1CC[C@@H](CC(=O)N[C@@H]3CCN(Cc4ccccc4)C3)O[C@@H]1CO2 was read as T cruzi growth-1 27.
C[C@@H]1CN([C@H](C)CO)S(=O)(=O)c2ccc(-c3cccc(C#N)c3)cc2O[C@H]1CN(C)C(=O)c1ccc(F)cc1 was read as T cruzi growth-1 78, C diff growth -4 and Pf Dd2 growth -48.
COc1ccc(CN(C)C[C@H]2OCCCC[C@@H](C)Oc3ccc(NS(=O)(=O)c4ccc(Cl)cc4)cc3C(=O)N([C@H](C)CO)C[C@@H]2C)cc1 was read as T cruzi growth-1 44, C diff growth 2 and Pf Dd2 growth -31.
C[C@H](CO)N1C[C@H](C)[C@@H](CN(C)Cc2cccc(F)c2)Oc2cc(-c3ccccc3)ccc2S1(=O)=O was read as T cruzi growth-1 107*, C diff growth 13, Pf Dd2 growth -67, T cruzi growth-2 92, T cruzi growth-3 88, NIH3T3 tox 43* and NIH3T3 tox 2 101*.
C[C@H]1CN([C@@H](C)CO)S(=O)(=O)c2ccc(-c3cccc(C#N)c3)cc2O[C@H]1CN(C)C(=O)c1ccc(F)cc1 was read as T cruzi growth-1 103*, C diff growth 7, Pf Dd2 growth -64, T cruzi growth-2 89, T cruzi growth-3 44, NIH3T3 tox 30 and NIH3T3 tox 2 78*.
Screening N#Cc1cccc(-c2ccc([C@@H]3[C@H]4CN(C(=O)Nc5ccc(F)cc5)CCCCN4[C@H]3CO)cc2)c1 returned T cruzi growth-1 84, C diff growth 48 and Pf Dd2 growth 5.
For CO[C@@H]1CN(C)C(=O)c2ccc(NS(=O)(=O)c3ccc(C)cc3)cc2OC[C@H](C)N(C(=O)NC(C)C)C[C@H]1C the results were T cruzi growth-1 -28.
`O=C(Nc1ccccc1F)N1C[C@H]2[C@@H](c3ccccc31)[C@H](CO)N2C(=O)Cc1cccnc1` gave T cruzi growth-1 1, C diff growth -5 and Pf Dd2 growth 29.
Screening C[C@H]1CN([C@@H](C)CO)C(=O)c2cc(NC(=O)Nc3cccc4ccccc34)ccc2O[C@@H]1CN(C)Cc1ccc(C(F)(F)F)cc1 returned T cruzi growth-1 87*, C diff growth -3, Pf Dd2 growth 12, T cruzi growth-2 109*, T cruzi growth-3 44, NIH3T3 tox 13 and NIH3T3 tox 2 11.
For COc1cccc(S(=O)(=O)N[C@@H]2C=C[C@@H](CC(=O)NCc3ccccc3)O[C@@H]2CO)c1 the results were T cruzi growth-1 4, C diff growth 3 and Pf Dd2 growth 5.
For CNC[C@H]1OCCCC[C@@H](C)Oc2ccc(NS(=O)(=O)c3ccc(C)cc3)cc2C(=O)N([C@H](C)CO)C[C@H]1C the results were T cruzi growth-1 1, C diff growth -1 and Pf Dd2 growth -23.
Screening O=C(C[C@@H]1C[C@@H]2c3cc(NS(=O)(=O)c4ccc(F)cc4)ccc3O[C@@H]2[C@H](CO)O1)NCc1ccc(Oc2ccccc2)cc1 returned T cruzi growth-1 105*, C diff growth -1, Pf Dd2 growth -59, T cruzi growth-2 100*, T cruzi growth-3 -20, NIH3T3 tox 4 and NIH3T3 tox 2 11.
`C[C@H]1CCCCO[C@H](CN(C)C(=O)Nc2ccc(C(F)(F)F)cc2)[C@@H](C)CN([C@@H](C)CO)C(=O)c2cc(NC(=O)Nc3cccc4ccccc34)ccc2O1` gave T cruzi growth-1 103*, C diff growth -19, Pf Dd2 growth -83*, T cruzi growth-2 109*, T cruzi growth-3 109*, NIH3T3 tox 14 and NIH3T3 tox 2 24.
For CCNC(=O)C[C@@H]1CC[C@H]2[C@H](COc3ccc(NC(=O)Nc4ccccc4OC)cc3C(=O)N2C)O1 the results were T cruzi growth-1 22, C diff growth -4 and Pf Dd2 growth -10.
Cc1ccccc1-c1ccc2c(c1)O[C@H](CN(C)C(=O)c1ccccn1)[C@H](C)CN([C@H](C)CO)S2(=O)=O was read as C diff growth -3 and Pf Dd2 growth 18.
`CC(C)NC(=O)N(C)C[C@@H]1Oc2ccc(NS(=O)(=O)c3ccc(F)cc3)cc2C(=O)N([C@@H](C)CO)C[C@H]1C` gave T cruzi growth-1 -5, C diff growth 3 and Pf Dd2 growth 30.
O=C(c1cccc(F)c1)N1CCCCN2[C@H](CO)[C@@H](c3ccc(-c4ccccc4)cc3)[C@@H]2C1 was read as T cruzi growth-1 106*, C diff growth 5, Pf Dd2 growth -20, T cruzi growth-2 106*, T cruzi growth-3 inconclusive, NIH3T3 tox -7 and NIH3T3 tox 2 59*.
`C[C@H]1CCCCO[C@@H](CN(C)CC2CCCCC2)[C@@H](C)CN([C@@H](C)CO)C(=O)c2cc(NC(=O)c3ccccc3)ccc2O1` gave T cruzi growth-1 39, C diff growth 5 and Pf Dd2 growth inconclusive.
Screening COc1ccc(NC(=O)N(C)C[C@@H]2Oc3ncc(-c4cc5ccccc5o4)cc3C(=O)N([C@H](C)CO)C[C@@H]2C)cc1 returned T cruzi growth-1 109*, C diff growth 1, Pf Dd2 growth -47, T cruzi growth-2 106*, T cruzi growth-3 41, NIH3T3 tox 32 and NIH3T3 tox 2 34*.
For C[C@H]1CN([C@@H](C)CO)C(=O)Cc2cc(NC(=O)CCN3CCOCC3)ccc2O[C@@H]1CN(C)C(=O)Nc1ccccc1 the results were T cruzi growth-1 20, C diff growth 2 and Pf Dd2 growth 37.
C[C@@H]1CN([C@@H](C)CO)C(=O)c2c(c3ccccc3n2C)-c2ccccc2CO[C@@H]1CN(C)S(=O)(=O)c1ccccc1 was read as T cruzi growth-1 27 and Pf Dd2 growth -30.

High-throughput results from PubChem BioAssay.
